Data from the supplement of paper PMC6992640.

Tested on: UCD52 (cells of a triple-negative basal-like breast cancer xenograft)
Assay: cell viability of combination (% of vehicle); higher = less cytotoxic
Conditions: 1 µM; 72 h; partner dose: 10 nM
Experimental: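 PDX cells were treated for 72 h with each drug at 1 µM plus afatinib (10 nM; 1 µM for WHIM30). Luciferase viability is expressed as percent of vehicle.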

In order of falling “cell viability of combination” value:
1. CC1(COc2ccc3c(c2)ncn3-c2ccc3cccc(N4CCC(N)CC4)c3n2)COC1 + CN(C)C/C=C/C(=O)Nc1cc2c(Nc3ccc(F)c(Cl)c3)ncnc2cc1O[C@H]1CCOC1 [Afatinib]  108
2. C=C(c1ccc(C(=O)O)cc1)c1cc2c(cc1C)C(C)(C)CCC2(C)C [Bexarotene] + CN(C)C/C=C/C(=O)Nc1cc2c(Nc3ccc(F)c(Cl)c3)ncnc2cc1O[C@H]1CCOC1 [Afatinib]  82.4
3. CCc1c(Cl)c(O)c(Cl)c(O)c1C(=O)OC1C(C)OC(OCC2=CC=CCC(O)C(C)=CC(CC)C(OC3OC(C)(C)C(OC(=O)C(C)C)C(O)C3O)C(C)=CC(C)=CCC(C(C)O)OC2=O)C(OC)C1O (stereo not given) [Fidaxomicin] + CN(C)C/C=C/C(=O)Nc1cc2c(Nc3ccc(F)c(Cl)c3)ncnc2cc1O[C@H]1CCOC1 [Afatinib]  81.9
4. COC(=O)C1=C(C)NC(C)=C(C(=O)OC2CCCN(Cc3ccccc3)C2)C1c1cccc([N+](=O)[O-])c1.Cl (stereo not given) [Benidipine HCl] + CN(C)C/C=C/C(=O)Nc1cc2c(Nc3ccc(F)c(Cl)c3)ncnc2cc1O[C@H]1CCOC1 [Afatinib]  79.2
5. CCCCCCCCOc1ccccc1C(=O)Nc1ccc(C(=O)OCC[N+](C)(CC)CC)cc1.[Br-] [Otilonium Bromide] + CN(C)C/C=C/C(=O)Nc1cc2c(Nc3ccc(F)c(Cl)c3)ncnc2cc1O[C@H]1CCOC1 [Afatinib]  78.6
6. Cc1c(Cl)cccc1Nc1ccccc1C(=O)O [Tolfenamic Acid] + CN(C)C/C=C/C(=O)Nc1cc2c(Nc3ccc(F)c(Cl)c3)ncnc2cc1O[C@H]1CCOC1 [Afatinib]  78.5
7. CN(C)CCOc1ccc(C(=C(CCCl)c2ccccc2)c2ccccc2)cc1.O=C(O)CC(O)(CC(=O)O)C(=O)O [Toremifene Citrate] + CN(C)C/C=C/C(=O)Nc1cc2c(Nc3ccc(F)c(Cl)c3)ncnc2cc1O[C@H]1CCOC1 [Afatinib]  77.4
8. Clc1ccc(CSC(Cn2ccnc2)c2ccc(Cl)cc2Cl)cc1.O=[N+]([O-])O (stereo not given) [Sulconazole Nitrate] + CN(C)C/C=C/C(=O)Nc1cc2c(Nc3ccc(F)c(Cl)c3)ncnc2cc1O[C@H]1CCOC1 [Afatinib]  74.1
9. CCCSc1nc(NC2CC2c2ccc(F)c(F)c2)c2nnn(C3CC(OCCO)C(O)C3O)c2n1 (stereo not given) [Ticagrelor] + CN(C)C/C=C/C(=O)Nc1cc2c(Nc3ccc(F)c(Cl)c3)ncnc2cc1O[C@H]1CCOC1 [Afatinib]  72.2
10. COc1cc(C(=O)NS(=O)(=O)c2ccccc2C)ccc1Cc1cn(C)c2ccc(NC(=O)OC3CCCC3)cc12 [Zafirlukast] + CN(C)C/C=C/C(=O)Nc1cc2c(Nc3ccc(F)c(Cl)c3)ncnc2cc1O[C@H]1CCOC1 [Afatinib]  71.6
11. COCCOC(=O)C1=C(C)NC(C)=C(C(=O)OCC=Cc2ccccc2)C1c1cccc([N+](=O)[O-])c1 (stereo not given) [Cilnidipine] + CN(C)C/C=C/C(=O)Nc1cc2c(Nc3ccc(F)c(Cl)c3)ncnc2cc1O[C@H]1CCOC1 [Afatinib]  70.6
12. Cl.O.O=C1Cc2cc(CCN3CCN(c4nsc5ccccc45)CC3)c(Cl)cc2N1 [Ziprasidone hydrochloride monohydrate] + CN(C)C/C=C/C(=O)Nc1cc2c(Nc3ccc(F)c(Cl)c3)ncnc2cc1O[C@H]1CCOC1 [Afatinib]  70.3
13. COc1ccc(CN2CCN(C(c3ccc(F)cc3)c3ccc(F)cc3)CC2)c(OC)c1OC.Cl.Cl [Lomerizine HCl] + CN(C)C/C=C/C(=O)Nc1cc2c(Nc3ccc(F)c(Cl)c3)ncnc2cc1O[C@H]1CCOC1 [Afatinib]  68.9
14. N.N.O=C([O-])C1(C(=O)[O-])CCC1.[Pt+2] [Carboplatin] + CN(C)C/C=C/C(=O)Nc1cc2c(Nc3ccc(F)c(Cl)c3)ncnc2cc1O[C@H]1CCOC1 [Afatinib]  68.6
15. CCCCCOc1ccc(-c2ccc(-c3ccc(C(=O)N[C@H]4C[C@@H](O)[C@@H](O)NC(=O)[C@@H]5[C@@H](O)[C@@H](C)CN5C(=O)[C@H]([C@@H](C)O)NC(=O)[C@H]([C@H](O)[C@@H](O)c5ccc(O)cc5)NC(=O)[C@@H]5C[C@@H](O)CN5C(=O)[C@H]([C@@H](C)O)NC4=O)cc3)cc2)cc1 [Anidulafungin] + CN(C)C/C=C/C(=O)Nc1cc2c(Nc3ccc(F)c(Cl)c3)ncnc2cc1O[C@H]1CCOC1 [Afatinib]  68.6
16. O=C1C=CC=CC1=C1NC(=C2C=CC=CC2=O)N(c2ccc(C(=O)O)cc2)N1 [Deferasirox] + CN(C)C/C=C/C(=O)Nc1cc2c(Nc3ccc(F)c(Cl)c3)ncnc2cc1O[C@H]1CCOC1 [Afatinib]  68.2
17. CCCCc1oc2ccccc2c1C(=O)c1cc(I)c(OCCN(CC)CC)c(I)c1.Cl [Amiodarone HCl] + CN(C)C/C=C/C(=O)Nc1cc2c(Nc3ccc(F)c(Cl)c3)ncnc2cc1O[C@H]1CCOC1 [Afatinib]  66.3
18. CN1CCCC1CCOC(C)(c1ccccc1)c1ccc(Cl)cc1.O=C(O)C=CC(=O)O (stereo not given) [Clemastine Fumarate] + CN(C)C/C=C/C(=O)Nc1cc2c(Nc3ccc(F)c(Cl)c3)ncnc2cc1O[C@H]1CCOC1 [Afatinib]  65.2
19. Cl.OC(CNCC(O)C1CCc2cc(F)ccc2O1)C1CCc2cc(F)ccc2O1 (stereo not given) [Nebivolol] + CN(C)C/C=C/C(=O)Nc1cc2c(Nc3ccc(F)c(Cl)c3)ncnc2cc1O[C@H]1CCOC1 [Afatinib]  64.9
20. COc1ccc2c(O[C@H]3CC4C(=O)N(C)CCCC/C=C\[C@H]5C[C@@]5(C(=O)NS(=O)(=O)C5CC5)NC(=O)[C@@H]4C3)cc(-c3nc(C(C)C)cs3)nc2c1C (stereo not given in full) [Simeprevir] + CN(C)C/C=C/C(=O)Nc1cc2c(Nc3ccc(F)c(Cl)c3)ncnc2cc1O[C@H]1CCOC1 [Afatinib]  64.5
21. Clc1ccc(COC(Cn2ccnc2)c2ccc(Cl)cc2Cl)cc1.O=[N+]([O-])O (stereo not given) [Econazole nitrate] + CN(C)C/C=C/C(=O)Nc1cc2c(Nc3ccc(F)c(Cl)c3)ncnc2cc1O[C@H]1CCOC1 [Afatinib]  62.2
22. CN1CCC(COc2cnc(-c3cccc(Cn4nc(-c5cccc(C#N)c5)ccc4=O)c3)nc2)CC1 + CN(C)C/C=C/C(=O)Nc1cc2c(Nc3ccc(F)c(Cl)c3)ncnc2cc1O[C@H]1CCOC1 [Afatinib]  60.5
23. CC(NCCCc1cccc(C(F)(F)F)c1)c1cccc2ccccc12 (stereo not given) [Cinacalcet] + CN(C)C/C=C/C(=O)Nc1cc2c(Nc3ccc(F)c(Cl)c3)ncnc2cc1O[C@H]1CCOC1 [Afatinib]  59.9
24. CNCCC(Oc1ccc(C(F)(F)F)cc1)c1ccccc1.Cl (stereo not given) [Fluoxetine HCl] + CN(C)C/C=C/C(=O)Nc1cc2c(Nc3ccc(F)c(Cl)c3)ncnc2cc1O[C@H]1CCOC1 [Afatinib]  59.1
25. COC(=O)NC(C(=O)N1CCCC1c1ncc(-c2ccc(-c3ccc(-c4cnc(C5CCCN5C(=O)C(NC(=O)OC)C(C)C)[nH]4)cc3)cc2)[nH]1)C(C)C (stereo not given) + CN(C)C/C=C/C(=O)Nc1cc2c(Nc3ccc(F)c(Cl)c3)ncnc2cc1O[C@H]1CCOC1 [Afatinib]  59.1
26. CO[C@@]12[C@H](COC(N)=O)C3=C(C(=O)C(C)=C(N)C3=O)N1C[C@@H]1N[C@@H]12 [Mitomycin C] + CN(C)C/C=C/C(=O)Nc1cc2c(Nc3ccc(F)c(Cl)c3)ncnc2cc1O[C@H]1CCOC1 [Afatinib]  58.4
27. COC(=O)NC(C(=O)NC(Cc1ccccc1)C(O)CN(Cc1ccc(-c2ccccn2)cc1)NC(=O)C(NC(=O)OC)C(C)(C)C)C(C)(C)C (stereo not given) [Atazanavir] + CN(C)C/C=C/C(=O)Nc1cc2c(Nc3ccc(F)c(Cl)c3)ncnc2cc1O[C@H]1CCOC1 [Afatinib]  56.9
28. Cc1cn(-c2cc(NC(=O)c3ccc(C)c(Nc4nccc(-c5cccnc5)n4)c3)cc(C(F)(F)F)c2)cn1 [Nilotinib(AMN-107)] + CN(C)C/C=C/C(=O)Nc1cc2c(Nc3ccc(F)c(Cl)c3)ncnc2cc1O[C@H]1CCOC1 [Afatinib]  56.1
29. CC(C)c1nc(N(C)S(C)(=O)=O)nc(-c2ccc(F)cc2)c1C=CC(O)CC(O)CC(=O)[O-].CC(C)c1nc(N(C)S(C)(=O)=O)nc(-c2ccc(F)cc2)c1C=CC(O)CC(O)CC(=O)[O-].[Ca+2] (stereo not given) [Rosuvastatin Calcium] + CN(C)C/C=C/C(=O)Nc1cc2c(Nc3ccc(F)c(Cl)c3)ncnc2cc1O[C@H]1CCOC1 [Afatinib]  55.2
30. C#Cc1cccc(Nc2ncnc3cc(OCCOC)c(OCCOC)cc23)c1 [Erlotinib] + CN(C)C/C=C/C(=O)Nc1cc2c(Nc3ccc(F)c(Cl)c3)ncnc2cc1O[C@H]1CCOC1 [Afatinib]  55
31. C#Cc1cccc(Nc2ncnc3cc(OCCOC)c(OCCOC)cc23)c1.Cl [Erlotinib Hydrochloride] + CN(C)C/C=C/C(=O)Nc1cc2c(Nc3ccc(F)c(Cl)c3)ncnc2cc1O[C@H]1CCOC1 [Afatinib]  54.5
32. CN1CCN(c2ccc(C(=O)/N=c3\[nH][nH]c4ccc(Cc5cc(F)cc(F)c5)cc34)c(NC3CCOCC3)c2)CC1 [Entrectinib] + CN(C)C/C=C/C(=O)Nc1cc2c(Nc3ccc(F)c(Cl)c3)ncnc2cc1O[C@H]1CCOC1 [Afatinib]  54.3
33. CCOC(=O)c1c(CSc2ccccc2)n(C)c2cc(Br)c(O)c(CN(C)C)c12.Cl [Arbidol HCl] + CN(C)C/C=C/C(=O)Nc1cc2c(Nc3ccc(F)c(Cl)c3)ncnc2cc1O[C@H]1CCOC1 [Afatinib]  53
34. CCN(CC)CCNC(=O)c1c(C)[nH]c(C=C2C(=O)Nc3ccc(F)cc32)c1C [Sunitinib] + CN(C)C/C=C/C(=O)Nc1cc2c(Nc3ccc(F)c(Cl)c3)ncnc2cc1O[C@H]1CCOC1 [Afatinib]  50.4
35. COc1cccc2c1C(=O)c1c(O)c3c(c(O)c1C2=O)CC(O)(C(=O)CO)CC3OC1CC(N)C(O)C(C)O1.Cl (stereo not given) [Doxorubicin (Adriamycin) HCl] + CN(C)C/C=C/C(=O)Nc1cc2c(Nc3ccc(F)c(Cl)c3)ncnc2cc1O[C@H]1CCOC1 [Afatinib]  40.9
36. COc1ccc2cc1Oc1ccc(cc1)CC1c3c(cc4c(c3Oc3cc5c(cc3OC)CCN(C)C5C2)OCO4)CCN1C (stereo not given) [Cepharanthine] + CN(C)C/C=C/C(=O)Nc1cc2c(Nc3ccc(F)c(Cl)c3)ncnc2cc1O[C@H]1CCOC1 [Afatinib]  40.1
37. Cl.Cl.O=C1c2c(O)ccc(O)c2C(=O)c2c(NCCNCCO)ccc(NCCNCCO)c21 [Mitoxantrone HCl] + CN(C)C/C=C/C(=O)Nc1cc2c(Nc3ccc(F)c(Cl)c3)ncnc2cc1O[C@H]1CCOC1 [Afatinib]  32.2
38. COc1cc2c(Oc3ccc4[nH]c(C)cc4c3F)ncnc2cc1OCCCN1CCCC1 [Cediranib (AZD217)] + CN(C)C/C=C/C(=O)Nc1cc2c(Nc3ccc(F)c(Cl)c3)ncnc2cc1O[C@H]1CCOC1 [Afatinib]  24.5
39. CC(=O)C1(O)Cc2c(O)c3c(c(O)c2C(OC2CC(N)C(O)C(C)O2)C1)C(=O)c1ccccc1C3=O.Cl (stereo not given) [Idarubicin HCl] + CN(C)C/C=C/C(=O)Nc1cc2c(Nc3ccc(F)c(Cl)c3)ncnc2cc1O[C@H]1CCOC1 [Afatinib]  24.3
40. COC(=O)c1ccc2c(c1)NC(=O)C2=C(Nc1ccc(N(C)C(=O)CN2CCN(C)CC2)cc1)c1ccccc1 [Nintedanib (BIBF 1120)] + CN(C)C/C=C/C(=O)Nc1cc2c(Nc3ccc(F)c(Cl)c3)ncnc2cc1O[C@H]1CCOC1 [Afatinib]  19.6
